This is an account of results in the supplement of paper PMC9925115.

± gives the uncertainty stated by the source.

For the experiment, the system named is FLX1. Kind of experiment: cell viability z-score within plate (CellTiter-Glo), mean of 3 biological replicates; higher = higher viability relative to plate (less growth inhibition). To be noted: 2 µM; time (hr): 120. How it is done: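 FLX1 fibrolamellar carcinoma cells (DNAJB1-PRKACA fusion), 600 cells/well in 384-well plates, treated with a Selleck kinase inhibitor library (L1200) at 2 uM for 5 days (120 hr); viability by CellTiter-Glo. A z-score was computed within each plate and averaged over three biological replicates.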
As for `O=c1[nH]c2ccc(Cl)cc2c(N[C@@H]2CN3CCC2CC3)c1-c1nc2ccccc2[nH]1`, the “cell viability z-score within plate” value amounted to 0.562 ± 0.43.

Consider `CCN1CCN(C(=O)Cc2ccc(Nc3ncc(F)c(Nc4ccc(C(=O)Nc5ccccc5Cl)cc4)n3)cc2)CC1` [Aurora A Inhibitor I], for which the “cell viability z-score within plate” value is -0.367 ± 0.29. The result for `Cc1ccccc1-n1c(Cn2ncc3c(N)ncnc32)nc2cccc(C)c2c1=O` reads 0.16 ± 0.68; that for `CC(C)(C)c1cc(C=C(C#N)C#N)cc(C(C)(C)C)c1O` [Tyrphostin 9], 0.448 ± 0.24. In the case of `Cn1cc(C2=C(c3cn(C4CCN(Cc5ccccn5)CC4)c4ccccc34)C(=O)NC2=O)c2ccccc21`, the “cell viability z-score within plate” value is -2.47 ± 0.57.

On to `CC(C)(C)c1cc(C=C(C#N)C#N)cc(Br)c1O`, for which the “cell viability z-score within plate” value is -0.784 ± 0.7.
